The values below come from PMC10726135, “HNF4α isoforms regulate the circadian balance between carbohydrate and lipid metabolism in the liver”.

The full ranking holds about 18,000 sequences; the median of “log2 normalized intensity” is about 0.36, and the highest 2% start at about 7.3. The full list was thinned out, with the highest values kept by preference.

The target in this assay is T1, HNF4alpha8 (COS-7 nuclear extract) (Homo sapiens, UniProt P41235-5 1-452).
T1 sequence: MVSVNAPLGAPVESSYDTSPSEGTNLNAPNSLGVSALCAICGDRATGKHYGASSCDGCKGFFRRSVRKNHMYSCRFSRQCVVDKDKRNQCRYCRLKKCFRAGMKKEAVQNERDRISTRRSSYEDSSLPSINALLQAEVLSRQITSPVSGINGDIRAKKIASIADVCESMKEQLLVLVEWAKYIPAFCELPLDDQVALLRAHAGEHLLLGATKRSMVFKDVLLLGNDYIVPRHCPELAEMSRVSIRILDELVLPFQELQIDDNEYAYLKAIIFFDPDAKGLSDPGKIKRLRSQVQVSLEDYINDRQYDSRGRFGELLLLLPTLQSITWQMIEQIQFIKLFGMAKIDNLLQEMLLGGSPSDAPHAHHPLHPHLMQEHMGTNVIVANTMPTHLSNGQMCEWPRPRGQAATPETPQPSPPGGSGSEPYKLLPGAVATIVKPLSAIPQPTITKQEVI
The assay is described as follows: protein-binding microarray; COS-7 nuclear extract on double-stranded Agilent 4x180k PBM; binding buffer, salt, pH and temperature not given in the material; high values mean tight binding. The following applies: chain copies: 2; label: 3' end of strand 1 on the slide; dsDNA, one strand shown. The gist of the method:
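Binding signal is the background-corrected, normalized gProcessedSignal calculated by Agilent software. It was measured by applying nuclear extracts of COS-7 cells transiently transfected with a human HNF4α isoform expression vector to a custom Agilent SurePrint G3 4x180k array of ~44,000 double-stranded ~60-nt test sequences in quadruplicate, then imaging bound HNF4α on an Agilent G2565CA scanner at 2-µm resolution.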
As for “CCAGAGCCTCCAAAGTCCGCTTGCCTGAGGGCCTAGGGAGATTAGAGTATCGGTCGA”, the binding signal stood at -0.939 log2 normalized intensity.
To “GCAACCTTTGCTCTCCCTCCTCTCTGAGCAGCCTAGGGAGATTAGAGTATCGGTCGA” belongs 2.28 log2 normalized intensity.
On to “TTGGACTTTGTACATTCCAAATACGATAATGCCTAGGGAGATTAGAGTATCGGTCGA”, for which the binding signal came to 5.9 log2 normalized intensity.
The same measure for “ACTTCTGTCTCCAGAAATCAACCTTTGATCGCCTAGGGAGATTAGAGTATCGGTCGA”: 8.8 log2 normalized intensity; for “TGCAGCAAAACTTTAGGACTTTGAACCTTGGCCTAGGGAGATTAGAGTATCGGTCGA”: 9.2 log2 normalized intensity; for “GGGTCAGAACCTGCCCATGACCTTTGGACTGCCTAGGGAGATTAGAGTATCGGTCGA”: 10.8 log2 normalized intensity.
Take “AGTGCCATGTAATCAAACTGAACTTTGAAAGCCTAGGGAGATTAGAGTATCGGTCGA”: the binding signal amounted to 4.48 log2 normalized intensity.
With “AGTCTAACTTTGGACTTTTATGTTAAGATCGCCTAGGGAGATTAGAGTATCGGTCGA”, the binding signal turned out to be 2.93 log2 normalized intensity.
As to “CACCTTTGGATCCAGCTCCTGATGTTTGGTGCCTAGGGAGATTAGAGTATCGGTCGA”, the binding signal was found to be 2.43 log2 normalized intensity.
As to “TCTTTTCTAAGACATAACACAGGTGACCTTGCCTAGGGAGATTAGAGTATCGGTCGA”, the binding signal is 4.48 log2 normalized intensity.
“CTTGGCACTTAGCACAAGTGACTATTCTGGGCCTAGGGAGATTAGAGTATCGGTCGA”: the binding signal was found to be 0.0244 log2 normalized intensity.
On to “GAGAGAGAGAGAGGTGGGCAAAGGTCTCAAGCCTAGGGAGATTAGAGTATCGGTCGA”, for which the binding signal was determined as 3.68 log2 normalized intensity.
Turning to “TCTTATTGCCTCATGTTTGCAGAATGGCTGGCCTAGGGAGATTAGAGTATCGGTCGA”, the binding signal came to 0.617 log2 normalized intensity.
With “ATTGGGTCCACACATTCCTAGACCTTTGACGCCTAGGGAGATTAGAGTATCGGTCGA”, the binding signal was found to be 3.87 log2 normalized intensity.
Turning to “TAGGTTTGTGAGTCCAAAGGTCAGCCGGGGGCCTAGGGAGATTAGAGTATCGGTCGA”, the binding signal came to 8.36 log2 normalized intensity.
The same measure for “GAATGTTGAACCTTTCTTTGTCTTTGCAATGCCTAGGGAGATTAGAGTATCGGTCGA”: 1.98 log2 normalized intensity; for “TCAGGCCATTTCACCTTTGCCCTGTCAGTCGCCTAGGGAGATTAGAGTATCGGTCGA”: 6.79 log2 normalized intensity.
On to “CTGGAAATGTTTGTAGGGACTTTGACCCCTGCCTAGGGAGATTAGAGTATCGGTCGA”, for which the binding signal is 10.4 log2 normalized intensity.
Turning to “AGACTGGTTTGCACAGGTTACACAGTATGTGCCTAGGGAGATTAGAGTATCGGTCGA”, the binding signal was determined as -0.754 log2 normalized intensity.
The same measure for “GATGTTTAGCTATCAGTGTTGACCTCTGGAGCCTAGGGAGATTAGAGTATCGGTCGA”: 6.06 log2 normalized intensity; for “GAGACAGCTCCACAGCTGGACTTTGGCTGCGCCTAGGGAGATTAGAGTATCGGTCGA”: 6.17 log2 normalized intensity.
Regarding “TGGCTAAGACAGGGGCTATTTCTGACCTTTGCCTAGGGAGATTAGAGTATCGGTCGA”, the binding signal came out at 7.32 log2 normalized intensity.
On to “GGTGAACTTTGAGACTATCCTTGGACCGCAGCCTAGGGAGATTAGAGTATCGGTCGA”, for which the binding signal worked out at 3.32 log2 normalized intensity.
Turning to “AGGAGTGTCTTTCTCCTTGAACACAGTGTTGCCTAGGGAGATTAGAGTATCGGTCGA”, the binding signal is 1.24 log2 normalized intensity.
For the sequence “TTTGTCCCCCACCTGTGAAGATAAGCTGTCGCCTAGGGAGATTAGAGTATCGGTCGA”, the binding signal worked out at 3.17 log2 normalized intensity.
For the sequence “CATCTGAACTCTTCATGGACTCCTCTTATCGCCTAGGGAGATTAGAGTATCGGTCGA”, the binding signal came to 2.06 log2 normalized intensity.
Turning to “ACCTTTATCTGATCAGAAATGTTTGGAATTGCCTAGGGAGATTAGAGTATCGGTCGA”, the binding signal stood at 1.84 log2 normalized intensity.
As to “CCCTCGGGCCGGGAAACGCCCTCGGCGCGCGCCTAGGGAGATTAGAGTATCGGTCGA”, the binding signal worked out at 1.34 log2 normalized intensity.
To “GTAAGCACAAAGTACAGCTTTTTGTTTGTGGCCTAGGGAGATTAGAGTATCGGTCGA” belongs 2.02 log2 normalized intensity.
To “CAAAAGTTCAAACTTTATTTGATGATGAAGGCCTAGGGAGATTAGAGTATCGGTCGA” belongs 0.503 log2 normalized intensity.
For the sequence “GACCTTTGCCCTCTGGCCCTTAAAGGCTTTGCCTAGGGAGATTAGAGTATCGGTCGA”, the binding signal amounted to 7.8 log2 normalized intensity.
The same measure for “CGGTGAGGGATTGTTTAGGTACAAAGTCCAGCCTAGGGAGATTAGAGTATCGGTCGA”: 8.89 log2 normalized intensity; for “CCTCTCAGGAATGTGGATGCTAAAAGTGAAGCCTAGGGAGATTAGAGTATCGGTCGA”: -0.262 log2 normalized intensity; for “CAGAGCTGTCGTCCCAGGGCAAAGGTCACCGCCTAGGGAGATTAGAGTATCGGTCGA”: 8.47 log2 normalized intensity.
Take “GCAGTTCCTGATCTTTGACCTGGAGCATGAGCCTAGGGAGATTAGAGTATCGGTCGA”: the binding signal stood at 5.34 log2 normalized intensity.
The same measure for “ATGGACTTTGAAGGAGATTCCTGTGTCAGCGCCTAGGGAGATTAGAGTATCGGTCGA”: 1.23 log2 normalized intensity; for “GAGCACTCATTCCTATTCGGTGCTGACCTTGCCTAGGGAGATTAGAGTATCGGTCGA”: 3.97 log2 normalized intensity.
Consider “TTGGACAGGGTGACGTCATTGGAAATCCGAGCCTAGGGAGATTAGAGTATCGGTCGA”, for which the binding signal was 0.187 log2 normalized intensity.
Take “AACCTTCATCTCTCTTTGTTGACATCTGCTGCCTAGGGAGATTAGAGTATCGGTCGA”: the binding signal was determined as -0.0144 log2 normalized intensity.
For the sequence “TTCAGAAGACTTCCTGGCCTCTCTGCAAATGCCTAGGGAGATTAGAGTATCGGTCGA”, the binding signal came out at -0.39 log2 normalized intensity.
For the sequence “CTTAGCAGTGGGAGACAGGCATTAACCCTTGCCTAGGGAGATTAGAGTATCGGTCGA”, the binding signal is 1.74 log2 normalized intensity.
With “TCATTGATGAGTGACCTTTGACCTCAGAGAGCCTAGGGAGATTAGAGTATCGGTCGA”, the binding signal is 10.5 log2 normalized intensity.
The same measure for “ACCTCTTATCAAGCGTGCACCCCAGGTACGGCCTAGGGAGATTAGAGTATCGGTCGA”: 1.3 log2 normalized intensity.
